# Source: PubChem BioAssay (National Center for Advancing Translational Sciences (NCATS))
# HT1080 IDH1KD tx: HT-1080 IDH1 knockdown cell toxicity (counter line); 360,000 tested, 2% active; HT-1080 IDH1 knockdown viability, ATP luminescence, 48 h; Potency, µM (doses to about 46.1 µM), for inactives: at the highest dose activity, negative = toxicity, most hits filed as cytotoxic; AID 686971;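 also: 0% = DMSO wells and -100% = cell-free medium wells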
#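 After a 2 h attachment period, IDH1KD HT-1080 cells took pin-transferred compound for 48 h at 37 °C; ATP-based luminescence after 10 min room-temperature reagent incubation reported viability.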
# KB-3-1 tox: KB-3-1 parental cell cytotoxicity; KB-3-1 viability, CellTiter-Glo ATP luminescence, 72 h; AID 1347075; 400,000 tested, 1.4% active; Potency, µM (highest dose often 46.1 µM), actives largely listed as cytotoxic; also: % is scaled to controls: 0 for no effect and ±100 for the full control effect; nearly all actives have a fitted effect of over 60% in size
#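 Multi-concentration cytotoxicity screen in KB-3-1 cells grown in DMEM lacking phenol red with 10% FBS. After 72 h at 37 °C with compound, ATP-dependent luminescence was recorded.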
# KB-V1 cytotox: kills drug-selected multidrug resistant KB-V1 cells; KB-V1 MDR cells viability, CellTiter-Glo, 72 h; Potency, µM (doses to about 46.1 µM), usual class: cytotoxic; 400,000 tested, 3.4% active; also: % is scaled to controls: 0 for no effect and ±100 for the full control effect; nearly all actives have a fitted effect of over 60% in size
#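 qHTS viability screen in drug-selected KB-V1 MDR cells: 72 h compound treatment at 37 degrees C, ATP luminescence end point.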
# HT1080-NT tox: kills 2HG-producing HT-1080-NT fibrosarcoma cells. HT-1080-NT fibrosarcoma viability, CellTiter-Glo ATP luminescence, 48 h. Potency, µM (doses to about 46.1 µM), for inactives: at the top dose activity, negative = less viability, most hits filed as cytotoxic. 360,000 tested, 1.6% active. AID 686970;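 also: NT is the 2HG producing partner of a matched IDH1 knockdown line; 0% = DMSO-treated cells and -100% = media-only wells without cells; nearly all actives have a fitted effect of over 55% in size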
#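 HT-1080-NT fibrosarcoma cells (2HG-overproducing), 750 cells/well in RPMI with 5% FBS, dosed after 2 h and incubated 48 h at 37C. CellTiter-Glo luminescence normalized to DMSO and no-cell wells; concentration-response curves fitted and classed.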
# SW480 rerep: DNA re-replication induction in SW480 cells; SW480 DNA re-replication, Hoechst DNA content imaging, 48 h; AID 624297; 340,000 tested, 1.8% active; Potency, µM (series often up to 46.1 µM), for the others: at the highest dose re-replication activation, actives largely listed as activators; also: % of control where 0% means no effect; nearly all actives have a fitted effect of over 55% in size
#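 Cells (250 per well) received 23 nL compound or DMSO by pin tool and were kept 48 hr at 37 C, 5% CO2. Nuclei were then stained with Hoechst for 40 min and scanned for DNA content.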
# MCF10A rereplic: induces DNA re-replication in MCF 10a normal breast cells. 350,000 tested, 2.9% active. MCF 10A DNA re-replication, Hoechst nuclear intensity, 48 h. Potency, µM (highest dose often 46.1 µM), inactives show at the top dose activity, positive = re-replication, hits mostly activators; also: % of control where 0% means no effect; nearly all actives have a fitted effect of over 50% in size
# * hit, by the source's call; i = inactive; ? = inconclusive; . = no result shown; ! = not active in a repeat; [ ] = remark or other dose. Sampled rows, rich in hits. Any-hit rate of the full collection: about 7.9%. Calls follow the shape of the dose curve; as a rule, active = well fitted curve in the direction sought with a large enough effect; inconclusive = small, poorly fitted or top-dose-only effect, or another doubt; inactive = no such curve, though single readings can be large; an effect the other way counts as inactive or inconclusive. Potency is read from the fitted curve at half-maximal effect.
SMILES,HT1080 IDH1KD tx,KB-3-1 tox,KB-V1 cytotox,HT1080-NT tox,SW480 rerep,MCF10A rereplic
C=CCn1c(COc2ccc(OC)cc2)nnc1SCn1nnc2ccccc2c1=O,-1.0%,i,20.6µM*,-7.1%,-30.4%,-67.1%
COCCCNC(=S)Nc1cc2oc3ccccc3c2cc1OC,11.6µM*,?,?,2.31µM*,11.6µM*,9.2µM*
COc1ccc(NC(=O)CSCC(=O)N(C)Cc2ccc(Cl)c(Cl)c2)cc1,-16.4%,i,i,-9.4%,0.6%,25.1%
Cc1ccc(NC(=O)CSc2nc3ccccc3nc2N2CCOCC2)cc1,-20.7%,i,18.4µM*!,?,?,10.9%
O=c1c2ccccc2oc2cc(NCCCN3CCOCC3)ccc12,-1.3%,i,i,-4.2%,?,16.4µM*
CCCCC[C@H](O)/C=C/[C@H]1CCC(=O)[C@@H]1CCCCCCC(=O)N1CCCCC1CO (stereo not given in full),13µM*,i,i,16.4µM*,2.7%,?
Cc1cc(C)c(C#N)c(SCc2nnc(-c3ccccc3)o2)n1,5.0%,i,3.66µM*,-4.8%,8.2µM*,2.59µM*
Cc1ccc(NC(=O)CSc2nc3ccccc3nc2N2CCOCC2)c(C)c1,17.4%,?,i,17.6%,10.0%,33.7%
COc1ccccc1N(C(=O)c1ccco1)C(C(=O)NC1CCCC1)c1ccc(N2CCOCC2)cc1 (stereo not given),5.0%,i,i,10.4%,-2.7%,3.1%
Cc1cc(C)cc(NC(=O)COC(=O)CC2CCCC2)c1,-6.0%,i,i,-0.3%,5.9%,4.6%
O=C(Nc1nc(-c2cc(Cl)sc2Cl)cs1)c1ccc(Br)s1,5.2%,20.6µM*,?,15.3%,-7.0%,?
Cc1cc(C[n+]2ncsc2N)c2ncccc2c1,-28.9%,i,i,-19.0%,3.8%,13.7%
CC(Sc1nnc(CN2CCCC2)n1Cc1ccccc1)C(=O)Nc1ccc(F)c(F)c1F (stereo not given),-2.5%,i,1.03µM*,-1.7%,-2.9%,24.7%
Cc1cccc(C)c1NC(=O)COC(=O)C1Cc2ccccc2CN1C(=O)c1ccccc1 (stereo not given),9.9%,i,8.2µM*,-1.0%,0.0%,0.1%
CCOc1ccc(NC(=O)CSc2nc(C)c(C(=O)Nc3ccccc3)c(-c3ccc(Cl)cc3)c2C#N)cc1,.,i,i,.,.,.
CC(C)(C)c1ccc(CN(Cc2ccco2)Cc2nnnn2C2CCCC2)cc1,?,i,16.4µM*,-1.5%,13.1%,?
CCN(CC)CCCNC(=O)c1[nH]c2ccccc2c1Sc1ccc(Cl)cc1,16.4µM*,i,i,20.6µM*,25.1%,?
CCOC(=O)C1(Cc2cccc(OC)c2)CCN(Cc2cccc(OC)c2O)CC1,?,?,5.17µM*,?,19.6%,?
Oc1c(CN2CCOCC2)cc(CN2CCOCC2)c(O)c1O,-1.8%,i,i,4.4%,-1.7%,1.2%
CCN1C(=O)c2ccccc2S(=O)c2ccc(C(=O)NCc3ccc(OC)cc3)cc21 (stereo not given),0.0%,i,i,3.5%,1.3%,-13.5%
O=C(N/N=C/c1cn(-c2ccccc2)nc1-c1cccs1)c1ccc(Cl)cc1,-17.3%,?,14.6µM*,-9.5%,0.9%,?
O=C(NCc1ccccn1)C(=O)NCC1OCCN1S(=O)(=O)c1ccc(F)cc1 (stereo not given),10.9%,i,i,18.7%,-6.0%,-1.0%
N#Cc1cc2ccccc2nc1SCC(=O)Nc1ccccc1N1CCOCC1,-0.1%,i,4.61µM*,7.0%,-7.9%,-2.4%
NC(=O)C1CCN(c2nccc(-c3ccc4c(c3)OCCCO4)n2)CC1,.,i,i,.,.,.
Cc1cc(Nc2ncc(Cl)cc2Cl)n(-c2ccccc2C)n1,-23.9%,i,i,-12.9%,?,?
SMILES,HT1080 IDH1KD tx,KB-3-1 tox,KB-V1 cytotox,HT1080-NT tox,SW480 rerep,MCF10A rereplic
Cc1ccc(-n2ncc3c(SCc4cccnc4)ncnc32)c(C)c1,?,i,5.8µM*,?,2.3%,10.7%
CCC(C)N(C(=O)c1csnn1)C(C(=O)NCc1ccc(F)cc1)c1ccco1 (stereo not given),3.6%,i,16.4µM*,2.3%,-5.3%,5.1%
Cc1ccccc1-c1nc2ccc(Cl)cc2c(=O)n1O,-9.6%,i,i,-12.7%,-7.9%,-1.3%
Cn1nnnc1Sc1ncnc2scc(-c3ccc(C(F)(F)F)cc3)c12,.,?,18.4µM*,.,6.3%,2.06µM*
NS(=O)(=O)c1ccc(CCNC(=O)c2nc(SCc3ccccc3F)ncc2Cl)cc1,.,i,i,.,.,.
Cc1cc(S(=O)(=O)N2CCCOC2CNC(=O)C(=O)NCCCN2CCOCC2)ccc1F (stereo not given),5.4%,i,i,6.0%,1.1%,0.9%
COc1ccc(N(Cc2ccccc2)C(=O)c2ccccc2[N+](=O)[O-])cc1,-4.9%,?,14.6µM*,-10.2%,8.9%,3.9%
COc1ccc(C2=C(C)C(=O)N(Cc3ccc(C(=O)NCc4cccc(C)c4)cc3)S2(=O)=O)cc1,.,i,i,.,.,.
COc1ccc(C(NC(=O)c2cccnc2)c2cc(Cl)c3cccnc3c2O)cc1OC (stereo not given),11.6µM*,?,6.51µM*,20.6µM*,?,12.6µM*
CC(=O)N1CCN(c2ccc(NC(=O)c3ccco3)cc2Cl)CC1,-2.8%,i,i,-3.8%,-3.6%,8.2%
NC(=O)c1ccc(Nc2nc(C(N)COCc3ccccc3)cs2)cc1 (stereo not given),1.6%,i,i,-0.8%,.,.
CCOc1ccc(-c2nnn(CC(=O)NCc3ccco3)n2)cc1OCC,7.9%,i,i,12.4%,-3.3%,-8.5%
COc1ccccc1-c1cc2nc(-c3ccccc3)cc(N3CCN(C(=O)c4ccco4)CC3)n2n1,4.1%,16.4µM*,?,-0.1%,.,.
Cc1cc(C)c2oc(C(=O)Nc3sc4c(c3C(=O)NCc3ccco3)CCC4)cc(=O)c2c1,.,i,?,.,.,.
CC(C)c1ccc(NS(=O)(=O)c2ccc3c(c2)NC(=O)CO3)cc1,-1.5%,i,i,6.8%,-12.0%,-0.7%
CNC(=O)COC(=O)/C=C/c1cn(-c2ccccc2)nc1-c1ccc(C)o1,0.1%,i,i,3.3%,-1.2%,10.6%
